Common to all, as to assay: DAPPL (digital affinity profiling via proximity ligation, sequencing); 10 mM Tris-HCl pH 7.5, 50 mM NaCl, 1 mM DTT, 4% glycerol, room temperature, 30 min; GST-TFs on glutathione beads, 16-mer random dsDNA library, 0.1% formaldehyde crosslink after washing; high values mean tight binding
One assay deals with T1, FEV (Homo sapiens, UniProt Q99581 1-238).
T1 sequence: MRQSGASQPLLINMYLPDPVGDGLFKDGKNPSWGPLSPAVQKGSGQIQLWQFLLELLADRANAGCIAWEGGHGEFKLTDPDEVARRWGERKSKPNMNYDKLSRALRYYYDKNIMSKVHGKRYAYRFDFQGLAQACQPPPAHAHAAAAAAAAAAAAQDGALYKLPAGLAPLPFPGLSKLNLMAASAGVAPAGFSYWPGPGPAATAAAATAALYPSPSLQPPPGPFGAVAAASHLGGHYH
To be noted: protein: recombinant; tags: N-terminal GST; dsDNA, one strand shown. In a few lines: (§1)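 Beads coated with glutathione captured GST-fused human transcription factors that had been expressed in yeast, and the factors were then given DNA barcodes and pooled with a tag-only sample. The pools were incubated with 200 nmole of a random double-stranded 16-mer DNA library in Tris/NaCl/DTT/glycerol buffer for 30 min at room temperature, washed, crosslinked with 0.1% formaldehyde and proximity-ligated with BsaI/T4 ligase at 37 °C for 1 h. PCR amplification and Illumina NextSeq500 sequencing came last. Binding signal is each hexamer's read frequency for a factor divided by its frequency for the tag-only sample.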

Another assay concerns the target ETV5 (Homo sapiens, UniProt P41161 1-510). The following applies: protein: recombinant; tags: N-terminal GST; dsDNA, one strand shown. The method, boiled down:
as §1

The next assay concerns the target HSF1 (Homo sapiens, UniProt Q00613 1-529). The following applies: protein: recombinant; tags: N-terminal GST; chain copies: 3; dsDNA, one strand shown. In a few lines: as §1
For the next assay, the target named is T2, SPIC (Homo sapiens, UniProt Q8N5J4 1-248).
T2 sequence: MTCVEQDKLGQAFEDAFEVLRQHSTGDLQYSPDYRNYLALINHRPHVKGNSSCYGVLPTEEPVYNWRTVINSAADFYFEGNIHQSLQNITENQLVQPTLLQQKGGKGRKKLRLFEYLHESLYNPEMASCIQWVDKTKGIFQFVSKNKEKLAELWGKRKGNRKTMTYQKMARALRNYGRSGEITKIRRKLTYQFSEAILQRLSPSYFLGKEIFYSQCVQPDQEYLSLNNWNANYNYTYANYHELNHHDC
To be noted: protein: recombinant; tags: N-terminal GST; dsDNA, one strand shown. The method, boiled down: as §1

The next assay addresses ELF4 (Homo sapiens, UniProt Q99607 1-663). To be noted: protein: recombinant; tags: N-terminal GST; dsDNA, one strand shown. In a few lines:
as §1

In another assay the target is T3, ELK4 (Homo sapiens, UniProt P28324-2 1-405).
T3 sequence: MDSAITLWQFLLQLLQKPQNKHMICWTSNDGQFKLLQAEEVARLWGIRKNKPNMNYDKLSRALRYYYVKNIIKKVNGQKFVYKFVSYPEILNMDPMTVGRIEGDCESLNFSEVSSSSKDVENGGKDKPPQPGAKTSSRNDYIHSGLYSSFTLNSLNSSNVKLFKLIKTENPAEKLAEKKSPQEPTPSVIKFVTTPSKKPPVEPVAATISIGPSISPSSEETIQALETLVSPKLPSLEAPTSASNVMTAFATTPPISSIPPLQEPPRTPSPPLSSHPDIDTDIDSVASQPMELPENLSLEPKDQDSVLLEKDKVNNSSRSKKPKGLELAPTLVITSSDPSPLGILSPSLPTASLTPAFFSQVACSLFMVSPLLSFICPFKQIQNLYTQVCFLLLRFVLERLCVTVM
To be noted: protein: recombinant; tags: N-terminal GST; dsDNA, one strand shown. In a few lines:
as §1

The next assay concerns the target T4, ETV2 (Homo sapiens, UniProt O00321 1-342).
T4 sequence: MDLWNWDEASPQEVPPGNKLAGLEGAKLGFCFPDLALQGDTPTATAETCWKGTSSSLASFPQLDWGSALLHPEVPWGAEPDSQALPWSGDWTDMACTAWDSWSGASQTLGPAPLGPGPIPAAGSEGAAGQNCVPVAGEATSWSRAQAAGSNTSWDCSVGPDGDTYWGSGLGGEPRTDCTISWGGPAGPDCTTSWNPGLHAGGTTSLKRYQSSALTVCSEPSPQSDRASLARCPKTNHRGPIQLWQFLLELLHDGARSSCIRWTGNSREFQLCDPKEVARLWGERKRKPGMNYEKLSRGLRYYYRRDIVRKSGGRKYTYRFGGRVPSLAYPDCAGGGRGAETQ
To be noted: protein: recombinant; tags: N-terminal GST; dsDNA, one strand shown. In a few lines:
as §1

The next assay concerns the target T5, ELF3 (Homo sapiens, UniProt P78545 1-371).
T5 sequence: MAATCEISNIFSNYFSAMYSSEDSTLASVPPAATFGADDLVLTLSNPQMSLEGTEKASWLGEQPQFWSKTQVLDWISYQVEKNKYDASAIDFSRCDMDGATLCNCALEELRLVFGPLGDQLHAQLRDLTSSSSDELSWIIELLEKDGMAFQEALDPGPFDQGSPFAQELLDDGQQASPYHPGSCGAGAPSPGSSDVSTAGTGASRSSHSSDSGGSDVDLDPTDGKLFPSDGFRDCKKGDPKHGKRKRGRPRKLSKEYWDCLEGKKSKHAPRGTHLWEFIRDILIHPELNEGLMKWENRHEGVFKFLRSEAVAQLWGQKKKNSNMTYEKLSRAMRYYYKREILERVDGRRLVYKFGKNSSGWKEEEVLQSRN
To be noted: protein: recombinant; tags: N-terminal GST; dsDNA, one strand shown. In a few lines:
as §1

Another assay deals with CRX (Homo sapiens, UniProt O43186 1-299). To be noted: protein: recombinant; tags: N-terminal GST; dsDNA, one strand shown. In a few lines:
as §1

A further assay concerns the target ETV1 (Homo sapiens, UniProt P50549 1-477). To be noted: protein: recombinant; tags: N-terminal GST; dsDNA, one strand shown. The method, boiled down:
as §1

Another assay deals with T6, ERF (Homo sapiens, UniProt P50548 1-548).
T6 sequence: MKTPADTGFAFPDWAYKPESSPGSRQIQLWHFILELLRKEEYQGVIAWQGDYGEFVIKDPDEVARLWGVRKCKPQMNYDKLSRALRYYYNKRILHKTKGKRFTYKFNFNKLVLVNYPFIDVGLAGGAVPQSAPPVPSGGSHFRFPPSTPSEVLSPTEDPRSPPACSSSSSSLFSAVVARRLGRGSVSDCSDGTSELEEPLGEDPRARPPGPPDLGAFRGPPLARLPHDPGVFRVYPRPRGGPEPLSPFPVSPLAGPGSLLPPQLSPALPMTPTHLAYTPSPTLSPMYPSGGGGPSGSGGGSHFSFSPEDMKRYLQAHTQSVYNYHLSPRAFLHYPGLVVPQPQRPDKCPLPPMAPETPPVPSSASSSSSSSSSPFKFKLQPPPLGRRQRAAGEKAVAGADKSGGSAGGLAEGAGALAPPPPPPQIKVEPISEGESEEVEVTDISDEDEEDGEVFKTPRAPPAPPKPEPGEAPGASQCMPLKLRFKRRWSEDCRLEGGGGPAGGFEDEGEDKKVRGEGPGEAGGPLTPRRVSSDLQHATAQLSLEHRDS
The following applies: protein: recombinant; tags: N-terminal GST; dsDNA, one strand shown. In a few lines:
as §1

The target of another assay is T7, ETV3L (Homo sapiens, UniProt Q6ZN32 1-361).
T7 sequence: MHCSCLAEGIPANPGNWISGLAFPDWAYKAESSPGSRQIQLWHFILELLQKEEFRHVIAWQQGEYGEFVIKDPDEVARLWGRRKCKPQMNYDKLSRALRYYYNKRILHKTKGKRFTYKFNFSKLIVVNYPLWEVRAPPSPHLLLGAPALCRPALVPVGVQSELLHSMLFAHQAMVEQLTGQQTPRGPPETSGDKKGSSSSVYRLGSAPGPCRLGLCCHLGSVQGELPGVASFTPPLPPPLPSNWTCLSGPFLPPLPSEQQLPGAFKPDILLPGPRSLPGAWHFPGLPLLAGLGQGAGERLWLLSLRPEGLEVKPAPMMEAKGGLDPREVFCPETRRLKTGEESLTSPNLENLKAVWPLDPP
The following applies: protein: recombinant; tags: N-terminal GST; dsDNA, one strand shown. The method, boiled down: as §1

In the next assay the target is T8, ETS2 (Homo sapiens, UniProt P15036 1-469).
T8 sequence: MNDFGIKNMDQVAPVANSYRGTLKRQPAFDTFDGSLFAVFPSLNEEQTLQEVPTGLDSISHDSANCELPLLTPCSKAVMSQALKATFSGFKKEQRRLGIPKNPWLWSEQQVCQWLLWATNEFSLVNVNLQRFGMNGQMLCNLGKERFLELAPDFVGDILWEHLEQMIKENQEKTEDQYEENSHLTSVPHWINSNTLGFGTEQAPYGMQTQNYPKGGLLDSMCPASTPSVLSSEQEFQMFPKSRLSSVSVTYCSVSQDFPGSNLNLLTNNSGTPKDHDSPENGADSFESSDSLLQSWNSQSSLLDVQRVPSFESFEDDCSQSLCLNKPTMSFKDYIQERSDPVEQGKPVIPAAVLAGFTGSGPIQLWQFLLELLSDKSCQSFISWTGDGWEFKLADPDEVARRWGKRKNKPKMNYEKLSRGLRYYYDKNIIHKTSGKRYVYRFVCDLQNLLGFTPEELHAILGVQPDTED
To be noted: protein: recombinant; tags: N-terminal GST; dsDNA, one strand shown. The method, boiled down:
as §1

Another assay deals with T9, SPDEF (Homo sapiens, UniProt O95238 1-335).
T9 sequence: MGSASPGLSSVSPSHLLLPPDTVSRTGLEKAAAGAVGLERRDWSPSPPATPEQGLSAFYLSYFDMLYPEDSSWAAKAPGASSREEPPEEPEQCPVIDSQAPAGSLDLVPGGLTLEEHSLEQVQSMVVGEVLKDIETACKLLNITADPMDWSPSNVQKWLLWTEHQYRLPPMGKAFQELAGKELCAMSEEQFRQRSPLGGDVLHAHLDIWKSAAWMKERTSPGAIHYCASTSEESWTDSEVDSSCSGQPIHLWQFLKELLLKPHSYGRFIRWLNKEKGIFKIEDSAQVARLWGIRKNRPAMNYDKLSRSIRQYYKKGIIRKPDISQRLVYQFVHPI
To be noted: protein: recombinant; tags: N-terminal GST; dsDNA, one strand shown. The method, boiled down:
as §1

Another assay addresses T10, ETV7 (Homo sapiens, UniProt Q9Y603 1-341).
T10 sequence: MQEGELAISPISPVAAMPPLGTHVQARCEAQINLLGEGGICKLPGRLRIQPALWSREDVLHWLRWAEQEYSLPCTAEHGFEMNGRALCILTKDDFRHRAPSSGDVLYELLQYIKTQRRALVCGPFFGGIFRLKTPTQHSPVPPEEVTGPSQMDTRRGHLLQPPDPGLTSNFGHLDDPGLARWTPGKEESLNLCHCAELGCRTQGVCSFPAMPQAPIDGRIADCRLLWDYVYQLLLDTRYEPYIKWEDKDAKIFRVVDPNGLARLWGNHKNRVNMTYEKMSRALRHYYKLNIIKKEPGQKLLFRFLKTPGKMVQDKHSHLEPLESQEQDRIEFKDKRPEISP
The following applies: protein: recombinant; tags: N-terminal GST; dsDNA, one strand shown. The method, boiled down: as §1

Another assay concerns the target T11, ELF5 (Homo sapiens, UniProt Q9UKW6-2 1-255).
T11 sequence: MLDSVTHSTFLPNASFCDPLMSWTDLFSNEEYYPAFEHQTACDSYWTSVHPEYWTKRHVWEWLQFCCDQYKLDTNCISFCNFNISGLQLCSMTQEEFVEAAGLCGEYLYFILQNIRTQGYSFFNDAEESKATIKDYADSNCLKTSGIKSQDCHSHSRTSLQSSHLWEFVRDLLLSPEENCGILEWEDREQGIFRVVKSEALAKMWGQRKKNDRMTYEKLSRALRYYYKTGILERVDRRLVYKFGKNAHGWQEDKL
To be noted: protein: recombinant; tags: N-terminal GST; dsDNA, one strand shown. The method, boiled down: as §1

The next assay concerns the target T12, ETV3 (Homo sapiens, UniProt P41162-2 1-143).
T12 sequence: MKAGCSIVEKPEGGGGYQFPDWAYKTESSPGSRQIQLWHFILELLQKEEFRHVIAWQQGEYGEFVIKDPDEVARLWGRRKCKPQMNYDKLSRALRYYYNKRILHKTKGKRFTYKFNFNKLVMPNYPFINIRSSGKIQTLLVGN
To be noted: protein: recombinant; tags: N-terminal GST; dsDNA, one strand shown. The method, boiled down: as §1

A further assay has as its target ETV6 (Homo sapiens, UniProt P41212 1-452). To be noted: protein: recombinant; tags: N-terminal GST; dsDNA, one strand shown. The method, boiled down:
as §1

Sequence of ETV5 (P41161 whole entry): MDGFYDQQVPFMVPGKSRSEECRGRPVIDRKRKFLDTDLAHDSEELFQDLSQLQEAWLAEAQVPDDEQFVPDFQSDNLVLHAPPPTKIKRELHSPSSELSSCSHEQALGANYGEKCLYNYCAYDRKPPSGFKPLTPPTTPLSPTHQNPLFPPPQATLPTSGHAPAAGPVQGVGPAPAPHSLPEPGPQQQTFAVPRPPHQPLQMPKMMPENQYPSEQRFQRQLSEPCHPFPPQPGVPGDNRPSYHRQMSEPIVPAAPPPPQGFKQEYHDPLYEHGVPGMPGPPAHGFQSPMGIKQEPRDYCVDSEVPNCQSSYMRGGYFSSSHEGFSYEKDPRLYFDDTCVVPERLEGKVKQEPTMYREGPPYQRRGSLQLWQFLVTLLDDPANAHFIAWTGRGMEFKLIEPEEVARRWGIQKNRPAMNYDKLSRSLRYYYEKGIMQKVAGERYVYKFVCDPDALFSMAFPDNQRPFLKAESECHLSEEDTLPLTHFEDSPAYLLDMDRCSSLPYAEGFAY
Sequence of HSF1 (Q00613 whole entry): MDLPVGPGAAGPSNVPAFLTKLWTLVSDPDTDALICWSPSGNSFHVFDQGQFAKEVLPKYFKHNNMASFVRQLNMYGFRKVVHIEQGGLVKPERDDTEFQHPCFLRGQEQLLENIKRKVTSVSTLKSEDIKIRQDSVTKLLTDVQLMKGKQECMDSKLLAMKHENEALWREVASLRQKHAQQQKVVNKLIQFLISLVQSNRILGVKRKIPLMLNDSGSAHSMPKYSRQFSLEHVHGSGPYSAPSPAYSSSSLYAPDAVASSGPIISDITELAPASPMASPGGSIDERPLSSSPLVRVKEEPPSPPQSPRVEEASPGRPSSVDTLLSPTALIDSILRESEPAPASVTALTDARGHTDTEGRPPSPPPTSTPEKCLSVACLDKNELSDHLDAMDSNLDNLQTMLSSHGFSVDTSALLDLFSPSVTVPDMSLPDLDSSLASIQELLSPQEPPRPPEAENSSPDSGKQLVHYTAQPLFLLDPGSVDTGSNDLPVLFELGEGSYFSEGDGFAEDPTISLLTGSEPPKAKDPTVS
Sequence of ETV6 (P41212 whole entry): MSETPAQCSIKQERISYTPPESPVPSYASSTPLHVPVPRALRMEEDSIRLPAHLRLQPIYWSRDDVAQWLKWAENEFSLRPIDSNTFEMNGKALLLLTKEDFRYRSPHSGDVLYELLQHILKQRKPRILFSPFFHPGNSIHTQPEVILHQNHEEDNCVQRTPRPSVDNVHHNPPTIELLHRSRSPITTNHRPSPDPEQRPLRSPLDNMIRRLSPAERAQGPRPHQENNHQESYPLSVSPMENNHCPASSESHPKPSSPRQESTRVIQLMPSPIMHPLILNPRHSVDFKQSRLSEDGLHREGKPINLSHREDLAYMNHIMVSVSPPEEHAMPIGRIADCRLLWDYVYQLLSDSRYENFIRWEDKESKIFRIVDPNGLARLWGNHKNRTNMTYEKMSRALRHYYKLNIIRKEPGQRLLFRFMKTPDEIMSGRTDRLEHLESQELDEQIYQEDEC
Sequence of ETV1 (P50549 whole entry): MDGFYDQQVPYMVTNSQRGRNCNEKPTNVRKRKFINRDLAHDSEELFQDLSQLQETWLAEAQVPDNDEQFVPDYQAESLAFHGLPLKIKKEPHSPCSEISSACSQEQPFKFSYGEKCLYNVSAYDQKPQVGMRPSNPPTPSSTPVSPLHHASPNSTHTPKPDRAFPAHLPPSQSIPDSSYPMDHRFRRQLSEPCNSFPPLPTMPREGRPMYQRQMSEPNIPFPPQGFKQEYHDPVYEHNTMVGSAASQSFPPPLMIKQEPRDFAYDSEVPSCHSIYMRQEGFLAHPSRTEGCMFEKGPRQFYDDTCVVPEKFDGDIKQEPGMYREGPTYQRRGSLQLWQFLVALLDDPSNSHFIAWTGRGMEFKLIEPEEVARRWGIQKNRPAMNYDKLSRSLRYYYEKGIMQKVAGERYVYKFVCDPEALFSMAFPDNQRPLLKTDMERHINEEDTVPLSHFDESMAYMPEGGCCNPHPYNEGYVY
Sequence of CRX (O43186 whole entry): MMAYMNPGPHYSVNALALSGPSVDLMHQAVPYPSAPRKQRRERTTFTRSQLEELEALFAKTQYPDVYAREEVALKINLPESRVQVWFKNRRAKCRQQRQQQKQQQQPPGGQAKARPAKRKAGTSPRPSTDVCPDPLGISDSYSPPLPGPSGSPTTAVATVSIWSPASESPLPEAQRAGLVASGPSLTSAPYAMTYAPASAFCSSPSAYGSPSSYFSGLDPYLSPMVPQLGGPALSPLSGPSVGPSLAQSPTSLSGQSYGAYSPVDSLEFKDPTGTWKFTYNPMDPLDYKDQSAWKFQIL
Sequence of ELF4 (Q99607 whole entry): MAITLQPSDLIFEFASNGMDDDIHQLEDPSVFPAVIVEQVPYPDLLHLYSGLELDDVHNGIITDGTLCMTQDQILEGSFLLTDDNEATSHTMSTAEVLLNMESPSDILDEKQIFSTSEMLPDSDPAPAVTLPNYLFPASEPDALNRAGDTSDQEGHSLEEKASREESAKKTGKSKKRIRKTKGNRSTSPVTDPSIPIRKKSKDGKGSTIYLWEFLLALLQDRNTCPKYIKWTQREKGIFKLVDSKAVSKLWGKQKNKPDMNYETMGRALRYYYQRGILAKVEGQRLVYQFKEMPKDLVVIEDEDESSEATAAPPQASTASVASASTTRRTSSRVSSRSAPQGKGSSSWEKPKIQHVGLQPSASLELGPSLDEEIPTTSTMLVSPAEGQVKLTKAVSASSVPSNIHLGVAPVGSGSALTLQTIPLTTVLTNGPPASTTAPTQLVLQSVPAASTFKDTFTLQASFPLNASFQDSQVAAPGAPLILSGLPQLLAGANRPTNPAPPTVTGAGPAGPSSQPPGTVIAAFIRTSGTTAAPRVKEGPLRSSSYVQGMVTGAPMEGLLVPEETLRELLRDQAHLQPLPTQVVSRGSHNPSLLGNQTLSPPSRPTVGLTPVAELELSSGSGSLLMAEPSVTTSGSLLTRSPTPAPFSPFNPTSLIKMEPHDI

Regarding CTGCCT, the binding signal with FEV is 1.2 fold enrichment (6-mer frequency, TF over GST control); with ETV5, 1.18 fold enrichment (6-mer frequency, TF over GST control); in the assay with HSF1, 1.13 fold enrichment (6-mer frequency, TF over GST control); in the assay with SPIC it was 1.07 fold enrichment (6-mer frequency, TF over GST control); in the assay with ELF4 it was 1.21 fold enrichment (6-mer frequency, TF over GST control); in the assay with ELK4, 1.14 fold enrichment (6-mer frequency, TF over GST control). Further, the binding signal is 1.15 fold enrichment (6-mer frequency, TF over GST control) in the assay with ETV2; 1.17 fold enrichment (6-mer frequency, TF over GST control) in the assay with ELF3; 1.11 fold enrichment (6-mer frequency, TF over GST control) with CRX; 1.24 fold enrichment (6-mer frequency, TF over GST control) with ETV1; 1.23 fold enrichment (6-mer frequency, TF over GST control) in the assay with ERF; 1.26 fold enrichment (6-mer frequency, TF over GST control) in the assay with ETV3L. The binding signal in the assay with ETS2 was 1.16 fold enrichment (6-mer frequency, TF over GST control); in the assay with SPDEF, 1.31 fold enrichment (6-mer frequency, TF over GST control); with ETV7, 1.36 fold enrichment (6-mer frequency, TF over GST control); with ELF5 it was 1.29 fold enrichment (6-mer frequency, TF over GST control); with ETV3, 1.23 fold enrichment (6-mer frequency, TF over GST control); with ETV6 it was 1.31 fold enrichment (6-mer frequency, TF over GST control).
